{"source": "PubChem BioAssay (NCATS)", "note": "Inconclusive results are not listed. A number with no mark means an inactive call. Active and inactive are the calls of the source. Unless noted, the call rests on the fitted dose curve; in most records, active means well fitted curve in the direction sought with a large enough effect; inconclusive means small, poorly fitted or top-dose-only effect, or another doubt; inactive means no such curve, though single readings can be large; an effect the other way counts as inactive or inconclusive.", "data": [{"biological_target": "Mitogen-activated protein kinase 10 (Mus musculus) (UniProt Q61831)", "experiment": "JNK3 AlphaScreen Assay (AID 530; active means well fitted curve in either direction with a large enough effect, not every such curve was filed as active;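 further: kinase came from lysate of stimulated human HepG2 cells; on the % scale 0 is the no-effect control and ±100 the full control effect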)", "settings": "JNK3 lysate, c-Jun phosphorylation; series mostly up to 57.1 µM; activity change, negative = inhibition: at the top concentration", "method_in_brief": "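Pre-activated (IL-1β/TNFα) JNK3 in HepG2 lysates phosphorylates biotin-GST-cJun(1-79), 10 uM ATP; anti-phospho-cJun(Ser73) AlphaScreen read at room temperature, pH 7.6 Tris buffer. Compounds pre-incubated 15 min as titrations.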", "values": [{"smiles": "COc1ccc2nc(S(=O)Cc3ncc(C)c(OC)c3C)[nH]c2c1", "note": "(stereo unspecified)", "activity change, negative = inhibition": "-10.3% [at 25.6 µM]"}, {"smiles": "NC(N)=NC(=O)c1nc(Cl)c(N)nc1N", "outcome": "inactive"}, {"smiles": "O=NN(CCCl)C(=O)NCCCl", "activity change, negative = inhibition": "-7.25%"}, {"smiles": "C1COC(NC(C2CC2)C2CC2)=N1", "outcome": "inactive"}, {"smiles": "NC(=O)c1cnccn1", "outcome": "inactive"}, {"smiles": "Cc1[nH]c(=O)c(C#N)cc1-c1ccncc1", "outcome": "inactive"}, {"smiles": "NC(=O)c1ccc(-c2nc(-c3ccc4c(c3)OCO4)c(-c3ccccn3)[nH]2)cc1", "activity change, negative = inhibition": "-34.4%"}, {"smiles": "CC(C)C[C@H](NC(=O)[C@@H](O)[C@H](N)Cc1ccccc1)C(=O)O", "activity change, negative = inhibition": "-11.8%"}, {"smiles": "CCN(c1ccccc1)c1cc(NC)[n+](C)c(C)n1", "activity change, negative = inhibition": "-20.2%"}, {"smiles": "CC(=O)Oc1ccccc1C(=O)O", "outcome": "inactive"}, {"smiles": "CNC[C@H](O)c1cccc(O)c1", "activity change, negative = inhibition": "2.99%"}, {"smiles": "O=c1n(CCCN2CCN(c3cccc(Cl)c3)CC2)nc2ccccn12", "outcome": "inactive"}, {"smiles": "Cn1cnc([N+](=O)[O-])c1Sc1ncnc2nc[nH]c12", "outcome": "inactive"}, {"smiles": "CCCC(CCC)C(=O)O", "activity change, negative = inhibition": "18.4%"}, {"smiles": "CC(C)(Sc1ccc(CCN(CCCCC2CCCCC2)C(=O)NC2CCCCC2)cc1)C(=O)O", "outcome": "inactive"}, {"smiles": "CCCCNc1cc(C(=O)O)cc(S(N)(=O)=O)c1Oc1ccccc1", "activity change, negative = inhibition": "-0.869% [at 25.6 µM]"}, {"smiles": "NS(=O)(=O)c1cc2c(cc1Cl)NC=NS2(=O)=O", "outcome": "inactive"}, {"smiles": "CCC(C)(C)C(=O)O[C@H]1C[C@@H](C)C=C2C=C[C@H](C)[C@H](CC[C@@H]3C[C@@H](O)CC(=O)O3)[C@H]21", "activity change, negative = inhibition": "-8.9%"}, {"smiles": "CCOC(=O)N1CCC(=C2c3ccc(Cl)cc3CCc3cccnc32)CC1", "outcome": "inactive"}, {"smiles": "Cc1ccc2c(c1)C(=O)[C@@]1(O)CCN(c3ccccc3)C1=N2", "activity change, negative = inhibition": "2.25%"}, {"smiles": "NCCc1ccc(O)c(O)c1", "activity change, negative = inhibition": "2.69%"}]}, {"tested_on": "not listed separately", "experiment": "Cell Viability - N2a (AID 540);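 further: plate controls were DMSO alone for no effect and tamoxifen control for full effect; nearly all actives have a fitted effect of over 45% in size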", "settings": "N2a mouse neuroblastoma cell viability; series mostly up to 92.2 µM; activity change, negative = cytotoxicity: at the top concentration", "method_in_brief": "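Luminescent ATP signal (CellTiter-Glo, 20 min at room temperature) served as the viability read-out after N2a cells were treated with compounds for 40 hours at 37 °C. Concentration-response data were fitted to the Hill equation for AC50.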", "units": {"activity change, negative = cytotoxicity": "%"}, "values": [{"smiles": "NC(N)=NC(=O)c1nc(Cl)c(N)nc1N", "activity change, negative = cytotoxicity": -14.9}, {"smiles": "NC(=O)c1cnccn1", "activity change, negative = cytotoxicity": 6.32}, {"smiles": "CC(=O)Oc1ccccc1C(=O)O", "outcome": "inactive"}, {"smiles": "CCCC(CCC)C(=O)O", "activity change, negative = cytotoxicity": -3.26}, {"smiles": "NS(=O)(=O)c1cc2c(cc1Cl)NC=NS2(=O)=O", "activity change, negative = cytotoxicity": -6.35}]}, {"tested_on": "not listed separately", "experiment": "Cell Viability - NIH 3T3 (AID 541); further: nearly all actives have a fitted effect of over 25% in size; further: potency means the concentration at half of the fitted maximal effect;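 on activity change, negative = cytotoxicity: plate controls were DMSO alone for no effect and tamoxifen positive control for full effect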", "settings": "NIH 3T3 cell viability, qHTS; series mostly up to 92.2 µM; activity change, negative = cytotoxicity: at the top concentration", "method_in_brief": "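Luminescent ATP signal (CellTiter-Glo) served as the viability read-out after NIH 3T3 cells were exposed to compounds over a concentration range for 40 hr at 37 °C. Hill-equation modelling of concentration-response data gave AC50.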", "units": {"activity change, negative = cytotoxicity": "%"}, "values": [{"smiles": "NC(N)=NC(=O)c1nc(Cl)c(N)nc1N", "activity change, negative = cytotoxicity": -5.14}, {"smiles": "NC(=O)c1cnccn1", "activity change, negative = cytotoxicity": 9.09}, {"smiles": "CC(=O)Oc1ccccc1C(=O)O", "Potency": "inactive"}, {"smiles": "Cn1cnc([N+](=O)[O-])c1Sc1ncnc2nc[nH]c12", "Potency": "3980 nM (active)"}, {"smiles": "CCCC(CCC)C(=O)O", "activity change, negative = cytotoxicity": -14.9}, {"smiles": "NS(=O)(=O)c1cc2c(cc1Cl)NC=NS2(=O)=O", "activity change, negative = cytotoxicity": -15.8}]}, {"tested_on": "not listed separately", "experiment": "Cell Viability - HUV-EC-C (AID 542); further: on the % scale 0 is the no-effect control and ±100 the full control effect; nearly all actives have a fitted effect of over 35% in size", "settings": "HUV-EC-C endothelial cell viability, qHTS; series mostly up to 92.2 µM; activity change, negative = cytotoxicity: at the top concentration", "method_in_brief": "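qHTS cytotoxicity: HUV-EC-C, 1000 cells/well, 5 hr settle, compound 40 hr 37 °C, CellTiter-Glo, luminescence. AC50 via Hill equation.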", "units": {"activity change, negative = cytotoxicity": "%"}, "values": [{"smiles": "NC(N)=NC(=O)c1nc(Cl)c(N)nc1N", "activity change, negative = cytotoxicity": -17.1}, {"smiles": "NC(=O)c1cnccn1", "activity change, negative = cytotoxicity": 3.88}, {"smiles": "CC(=O)Oc1ccccc1C(=O)O", "outcome": "inactive"}, {"smiles": "Cn1cnc([N+](=O)[O-])c1Sc1ncnc2nc[nH]c12", "activity change, negative = cytotoxicity": -17.5}, {"smiles": "CCCC(CCC)C(=O)O", "activity change, negative = cytotoxicity": 7.15}, {"smiles": "NS(=O)(=O)c1cc2c(cc1Cl)NC=NS2(=O)=O", "activity change, negative = cytotoxicity": -11.8}]}, {"tested_on": "not listed separately", "experiment": "Cell Viability - H-4-II-E (AID 543); further: nearly all actives have a fitted effect of over 35% in size; further: potency means the concentration at half of the fitted maximal effect; on activity change, negative = cytotoxic: on the % scale 0 is the no-effect control and ±100 the full control effect", "settings": "H-4-II-E rat hepatoma viability; series mostly up to 92.2 µM; activity change, negative = cytotoxic: at the top concentration", "method_in_brief": "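Luminescent ATP signal (CellTiter-Glo) served as the viability read-out, with cytotoxicity seen as a concentration-dependent ATP drop. Cells were treated for 40 hours in complete medium. AC50 values derive from Hill-equation modelling.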", "units": {"activity change, negative = cytotoxic": "%"}, "values": [{"smiles": "NC(=O)c1cnccn1", "activity change, negative = cytotoxic": -0.295}, {"smiles": "CC(=O)Oc1ccccc1C(=O)O", "Potency": "inactive"}, {"smiles": "Cn1cnc([N+](=O)[O-])c1Sc1ncnc2nc[nH]c12", "Potency": "631 nM (active)"}, {"smiles": "NS(=O)(=O)c1cc2c(cc1Cl)NC=NS2(=O)=O", "activity change, negative = cytotoxic": -1.64}]}, {"tested_on": "not listed separately", "experiment": "Cell Viability - SH-SY5Y (AID 544);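 further: 0% = DMSO alone and -100% = 100 µM tamoxifen; nearly all actives have a fitted effect of over 55% in size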", "settings": "SH-SY5Y neuroblastoma cell viability; series mostly up to 92.2 µM; viability change, negative = cytotoxic: at the top concentration", "method_in_brief": "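Luminescent ATP read-out (CellTiter-Glo) measures loss of viable SH-SY5Y neuroblastoma cells after 40 hr compound exposure at 37 °C. AC50 values derive from standard Hill modelling of qHTS concentration-response data.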", "units": {"viability change, negative = cytotoxic": "%"}, "values": [{"smiles": "NC(=O)c1cnccn1", "viability change, negative = cytotoxic": -5.62}, {"smiles": "CC(=O)Oc1ccccc1C(=O)O", "outcome": "inactive"}, {"smiles": "CCCC(CCC)C(=O)O", "viability change, negative = cytotoxic": -1.63}, {"smiles": "NS(=O)(=O)c1cc2c(cc1Cl)NC=NS2(=O)=O", "viability change, negative = cytotoxic": -10}]}, {"tested_on": "not listed separately", "experiment": "Cell Viability - Renal Proximal Tubule (AID 545);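 further: 0% = DMSO only and -100% = 100 µM tamoxifen; nearly all actives have a fitted effect of over 40% in size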", "settings": "renal proximal tubule cells viability, primary cells of rat origin; series mostly up to 91.7 µM; activity change, negative = cytotoxicity: at the top concentration", "method_in_brief": "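Luminescent ATP signal (CellTiter-Glo) served as the viability read-out after 40 hr compound exposure of freshly isolated rat proximal tubule cells at 37 °C. Concentration-dependent ATP loss was fitted with the Hill equation to give AC50.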", "units": {"activity change, negative = cytotoxicity": "%"}, "values": [{"smiles": "NC(N)=NC(=O)c1nc(Cl)c(N)nc1N", "activity change, negative = cytotoxicity": -4.03}, {"smiles": "NC(=O)c1cnccn1", "activity change, negative = cytotoxicity": -9.49}, {"smiles": "CC(=O)Oc1ccccc1C(=O)O", "outcome": "inactive"}, {"smiles": "CCCC(CCC)C(=O)O", "activity change, negative = cytotoxicity": -3.4}, {"smiles": "NS(=O)(=O)c1cc2c(cc1Cl)NC=NS2(=O)=O", "activity change, negative = cytotoxicity": 0.723}]}]}
